In the supplement of paper PMC4894684:
Counter-ions that a name gives are not always drawn. ± gives the standard deviation of the averaged measurements.

What follows are compounds tested on Toxoplasma gondii RH (in HFF) (assay: parasite growth relative to the screen mean (all compounds = 100%); higher = less inhibition of parasite growth). Settings: 5 µM; 72 h; oxygen 21 %.
Summary of the method: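 Growth values are relative to the mean of the whole screen and averaged over duplicate screens, with all compounds together set to 100%. Parasites (RH β-Gal–GFP Toxoplasma, MOI 1:5) were added within 2 h of pinning compounds at 5 µM final onto confluent human foreskin fibroblasts and grown 72 h at 21% O2. Parasite number came from CPRG β-Gal readings against in-plate standard curves.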
`O=Nc1ccc(O)c2ncccc12` gave a parasite growth of under 0%. Compound `NC(=O)N1c2ccccc2CC(O)c2ccccc21` (centres undefined) [Licarbazepine] has a parasite growth of 122 ± 9.9%. With `Nc1nc(F)nc2c1ncn2[C@@H]1O[C@H](CO)[C@@H](O)[C@@H]1O` [Fludarabine] the parasite growth was 102 ± 10%. `CCOC(=O)c1ccc(OC(=O)CCCCCNC(=N)N)cc1` [Gabexate mesylate] was tested, and the parasite growth was 144 ± 6.4%. In the case of `COc1cc(C[C@H]2C(=O)OC[C@@H]2Cc2ccc(OC)c(OC)c2)ccc1O` [Arctigenin], the parasite growth is reported as 125 ± 10%. Compound `CCCC1O[C@@H]2C[C@H]3[C@@H]4CCC5=CC(=O)C=C[C@]5(C)[C@H]4[C@@H](O)C[C@]3(C)[C@]2(C(=O)CO)O1` (some centres undefined) [Budesonide] has a parasite growth of 138 ± 12%. With `O=c1cc(-c2ccc(O)cc2)oc2cc(O)cc(O)c12` [Apigenin] the parasite growth was 102 ± 21%. `O=c1c(O)c(-c2ccc(O)c(O)c2)oc2cc(O)cc(O)c12` [Quercetin] was tested, and the parasite growth was 180 ± 32%. Work on `CCCc1c(OCC(O)COc2ccc3c(=O)cc(C(=O)O)oc3c2CCC)ccc(C(C)=O)c1O` (centres undefined) yielded a parasite growth of 96.9 ± 7.1%. For `CC(C)[C@H](CO)Nc1nc(Nc2ccc(C(=O)O)c(Cl)c2)c2ncn(C(C)C)c2n1` [Purvalanol B], the parasite growth was 141 ± 2.9%. With `CCOC(=O)c1ncc2[nH]c3cccc(OC(C)C)c3c2c1C` the parasite growth was 101 ± 26%. Work on `CC1(CN2CCC(n3c(=O)[nH]c4ccccc43)CC2)OCc2ccccc2-n2cccc21` (centres undefined) yielded a parasite growth of 113 ± 47%. In the case of `NS(=O)(=O)C#Cc1ccccc1` [Pifithrin->m], the parasite growth is reported as 123 ± 13%. In the case of `N[C@@H](Cc1cc(-c2ccc(Cl)cc2Cl)cc(CP(=O)(O)O)c1O)C(=O)O`, the parasite growth is reported as 127 ± 26%. Work on `Cc1nc2ccc(NC(=O)Nc3ccnc4cccnc34)cc2o1` yielded a parasite growth of 88.83 ± 0.52%. `COc1ccc(CC(=O)NC(/N=C(\NC#N)Nc2cccc3ncccc23)C(C)(C)C)cc1OC` (centres undefined) was tested, and the parasite growth was 123 ± 17%. `O=C1CCc2c(ccc3ccccc23)O1` [Splitomicin] was tested, and the parasite growth was 149 ± 2.2%. Work on `O=c1[nH]c2cc(Cl)ccc2c(O)c1-c1cccc(Oc2ccccc2)c1` yielded a parasite growth of 103 ± 19%. `CS(=O)(=O)Nc1c(O)ccc2c1CCCC2C1=NCCN1` (centres undefined) was tested, and the parasite growth was 101 ± 12%. With `CC1(C)C(=O)NC2=C1C(=O)C(=O)c1ccccc12` the parasite growth was under 0%. In the case of `CCCCCCCCCCCCCCCC(=O)NCCO` [Palmitoylethanolamide], the parasite growth is reported as 64.8 ± 16%. `CC[N+](CC)(CC)CC(=O)Nc1c(C)cccc1C` [QX 314 chloride] gave a parasite growth of 133 ± 29%. For `CCOc1cc(CC(=O)N[C@@H](CC(C)C)c2ccccc2N2CCCCC2)ccc1C(=O)O` [Repaglinide], the parasite growth was 150 ± 13%. For `c1ccc(C(O[C@@H]2CCCN(CCc3ccc4c(c3)OCO4)C2)c2ccccc2)cc1` [Zamifenacin fumarate], the parasite growth was 128 ± 20%.
